SMILES strings stand for the structures. Among all 95,000 compounds or so, about 460 (0.48%) were called active.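 Rule for the calls: active = inhibition above the batch mean plus 3 SD, with images confirmed as a hit by eye (cut at about 37% in these data); inconclusive = inhibition above that limit but hit not confirmed in images; inactive = inhibition not above that limit.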 Many of the other results were omitted from the sample, so actives are more common in it than they were.

The assay can be described thus: blockers of endothelial VCAM-1 upregulation by TNFa – imaging, HUVEC, TNFa stimulus, immunofluorescence, primary screen (AID 802).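 Note: 0% = TNF-stimulated DMSO wells and 100% = unstimulated control wells.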 The following applies: HUVEC TNFa-induced VCAM-1 immunofluorescence, high-content imaging; at 2 µM; stronger effect = higher value.
With `COc1ccc(C(F)(F)F)cc1N/C=C\c1nnnn1-c1ccc(C)cc1`, the inhibition was 16.2% (inactive). For the molecule `CC(C)(C)Cc1nnc(NC(=O)c2cc(-c3ccccc3)nc3ccccc23)s1`, the inhibition was -0.7% (inactive).

`Cc1cccc(NC(=O)C(C)N2C(=O)C3C4CC(C(Br)C4Br)C3C2=O)c1` (stereo not drawn): the inhibition was 8.5% (inactive). Regarding `COC(=O)C1=C(Nc2ccc(OC)cc2)C=C(C)C(C(=O)OC)C1c1ccc(C)cc1` (stereo not drawn), the inhibition is -3.9% (inactive). Turning to `CC(CCc1ccccc1)NC(=O)c1ccc(Br)o1` (stereo not drawn), the inhibition was 95.4% (active).

Turning to `CSc1nc(N(C)NC(=O)c2cccc(C)c2)c2ccccc2n1`, the inhibition was 83.3% (active).

Consider `c1ccc(Nc2nc(N3CCOCC3)c3ccccc3n2)cc1`, for which the inhibition is -8.6% (inactive). As for `COc1ccccc1CNC(=O)c1ccc(SC)cc1OC`, the inhibition is 18.6% (inactive). `O=S(=O)(/N=C(/Nc1ccccn1)c1ccccc1)c1ccc(Cl)cc1`: the inhibition is 0.3% (inactive). For the molecule `O=C(Nc1ccc(-c2nnc(-c3ccccc3)o2)cc1)c1ccc(Br)o1`, the inhibition is -17.2% (inactive). To `O=C(Nc1ncc2c(n1)CC(c1ccco1)CC2=O)c1ccc(Cl)cc1` (stereo not drawn) belongs 91.4% (active); to `O=C(/C=C/c1ccco1)Nc1ccc(Oc2ccccc2)cc1`, 6.5% (inactive); to `c1ccc(CSc2nnc(-c3ccco3)n2Cc2ccccc2)cc1`, -1.6% (inactive). `Cc1nnc(NC(=O)CSc2nc(C3CCCCC3)nc3ccccc23)s1`: the inhibition was -0.5% (inactive). Take `Cc1cc(C(=O)CSc2nc(N)cc(=O)[nH]2)c(C)n1CCc1ccc(Cl)cc1`: the inhibition was 16.5% (inactive). With `COc1ccc(NC(=O)/C(Cl)=C(/Cl)S(=O)Cc2ccc(C)cc2)cn1` (stereo not drawn), the inhibition was 90.4% (active). As to `O=[N+]([O-])c1ccc(NCCCN2CCOCC2)c(Cl)c1`, the inhibition is -2.6% (inactive).

With `CC(=O)Nc1ccc(N2C(=O)CCC2=O)cc1C`, the inhibition was 8.8% (inactive). The result for `COc1cc(NS(=O)(=O)c2ccc(N/C=C(\C=O)c3nc4cc(Cl)ccc4o3)cc2)nc(OC)n1` reads -2.6% (inactive); that for `CCN(CC)CCN1C(=O)C(=O)/C(=C(/O)c2cnn(-c3ccccc3)c2C)C1c1cccs1` (stereo not drawn), -0.9% (inactive); that for `CCCN(Cc1cc2cccc(C)c2[nH]c1=O)S(C)(=O)=O`, -13.9% (inactive). Turning to `S=C(NCCC1=CCCCC1)Nc1ccccc1`, the inhibition was 2.2% (inactive). For `Cc1cccc(N=C2NC(=O)CS2)c1C`, the inhibition is 97.1% (active). For `CCCOC(=O)c1[nH]c2c(c1C)C(=O)CC(c1cccs1)C2` (stereo not drawn), the inhibition is 65% (active). For the molecule `COc1ccccc1NC(=O)C1CCCN(c2cc(C)nc3ncnn23)C1` (stereo not drawn), the inhibition is 3.1% (inactive). Take `CCC(=O)Nc1ccc2nc(C)n(Cc3ccccc3Cl)c(=O)c2c1`: the inhibition is -5.1% (inactive). To `Cc1cccc(N2CCN(S(=O)(=O)c3ccc4[nH]c(=O)c(=O)[nH]c4c3)CC2C)c1` (stereo not drawn) belongs 3.1% (inactive); to `COCCn1c(SCc2nnc(-c3ccc(OC)c(OC)c3)o2)nc2sc3c(c2c1=O)CCC3`, -4.9% (inactive); to `CC(=O)Nc1ccccc1OC(=O)N1CCOCC1`, -16.3% (inactive).

Take `Cc1cc(C)n(-c2cc(Oc3ccccc3)ncn2)n1`: the inhibition was 13.4% (inactive).

On to `COc1cccc(-c2nnc(SCCOc3ccc4c(C)cc(=O)oc4c3)o2)c1`, for which the inhibition was 0.7% (inactive). In the case of `COc1ccc(CCNC(=O)CSc2nnc(-c3cccc(F)c3)o2)cc1OC`, the inhibition was 11.2% (inactive).

Consider `CC1(C)Cc2c(C#N)c(SCc3nc4ccccc4[nH]3)nc(N3CCOCC3)c2CO1`, for which the inhibition is 7.1% (inactive).

As to `CCCNC(=S)NC1CC2CCCC(C1)N2CC(C)C` (stereo not drawn), the inhibition was 5.3% (inactive).

In the case of `O=C(Nc1ccccc1)c1ccccc1NC(=O)C(F)(F)F`, the inhibition was -10.4% (inactive). The result for `O=C(/C=C/c1ccco1)Nc1cccc(-c2nc3ccccc3[nH]2)c1` reads 9.8% (inactive); that for `Cc1ccc(C(=O)c2c(NC(=O)c3ccncc3)sc3c2CCCC3)cc1`, 3% (inactive); that for `Cc1n[nH]c(=S)n1/N=C/c1ccc(Br)o1`, 4.4% (inactive). Take `C=CCNC(=S)NNc1ncnc2sc3c(c12)CC(C)(C)OC3`: the inhibition is 27.9% (inactive). In the case of `Cc1cccc2c(=O)n3c(nc12)CCCCC3`, the inhibition was 13.3% (inactive). The result for `COc1ccc(C(C(=O)NCc2ccccc2)N(Cc2cccs2)C(=O)c2cnccn2)cc1` (stereo not drawn) reads 2.9% (inactive); that for `Cc1ccc2nc(SCc3nnc(-c4ccccc4[N+](=O)[O-])o3)c(C#N)cc2c1`, 6% (inactive). Take `CCc1nnc(NC(=O)CSc2nc3ccccc3c(=O)n2CCCOC)s1`: the inhibition was 1.6% (inactive). In the case of `COc1ccc(-c2c(C(C)=O)c(C)nc3sc4c(=O)n(-c5ccc(C)cc5)nnc4c23)cc1`, the inhibition was 12% (inactive). For the molecule `Cc1cc(NC(=O)CSc2nc(C(C)C)nc3sc4c(c23)CCC(C)C4)no1` (stereo not drawn), the inhibition was 18.6% (inactive). For the molecule `O=C(Nc1cc2c3c(c1)C1CCCC1CN3CC1CCCC21)c1ccc([N+](=O)[O-])cc1` (stereo not drawn), the inhibition is 3% (inactive). With `Cc1cccc(-n2cnc(C(=O)Nc3cccnc3)c2)n1`, the inhibition is -5.1% (inactive). On to `CC(C)NC(=O)CSc1nnc(COc2ccccc2Cl)o1`, for which the inhibition is 6.7% (inactive). The result for `FC(F)(F)c1cc(-c2ccco2)nc(NCc2ccc(Cl)cc2)n1` reads 9.6% (inactive); that for `COC(=O)C(NC(=O)c1ccc(OC)cc1)(Nc1ncc(S(=O)(=O)c2ccc([N+](=O)[O-])cc2)s1)C(F)(F)F` (stereo not drawn), -3.1% (inactive).

For `COC(=O)C1=C(C(=O)c2ccc(C)cc2)C(c2ccccc2)n2nnnc2N1` (stereo not drawn), the inhibition was 5.8% (inactive).

With `Cn1c2c(c(=O)n(C)c1=O)[C@@H]1c3c(ccc4ccccc34)OC[C@@H]1CO2`, the inhibition was -9% (inactive). As to `O=C(/C=C/Nc1ccccc1)c1cnc(-c2ccccc2)s1`, the inhibition is -1.5% (inactive).

`COc1cc(/C=N/NC(=O)Nc2ccccc2)ccc1OCCOc1ccccc1C`: the inhibition was 51.1% (active). Consider `CCOc1ccc(NC(=O)Nc2cc(C)ccc2OC)cc1`, for which the inhibition was 11.7% (inactive). To `CN(C)c1ccnc(Oc2ccc(F)cc2)c1C#N` belongs -15.3% (inactive); to `S=c1nccc(-c2cc(Cl)sc2Cl)[nH]1`, 2% (inactive); to `O=C(Cn1ccc([N+](=O)[O-])n1)NCc1cccs1`, 7.9% (inactive). As to `CCOc1cccc(C(=O)Nc2nnc(-c3cccs3)s2)c1`, the inhibition was -0.3% (inactive). On to `CC(=O)c1cccc(NC(=O)C2CCCN2S(=O)(=O)c2cccc3nsnc23)c1` (stereo not drawn), for which the inhibition was -0.5% (inactive).

As for `CC1=NN(Cc2ccccc2)C(=O)/C1=C/c1ccc(N(C)C)cc1`, the inhibition is 3.7% (inactive). As to `Oc1ccccc1/C=N/n1c(-c2cccs2)n[nH]c1=S`, the inhibition was -7.1% (inactive). The result for `C=CCn1c(N)c(C(=O)OCC(C)C)c2nc3ccccc3nc21` reads 94.4% (active). On to `Cc1cc(-c2ccccc2)nc(N2CCC(C(=O)NC34CC5CC(CC(C5)C3)C4)CC2)n1`, for which the inhibition was -5.8% (inactive).

As to `COc1ccc2oc(C)c(NC(C)=O)c2c1`, the inhibition is 0.3% (inactive). As to `CCOC(=O)c1ccc(NC(=O)CS(=O)(=O)c2cn(CC)c3ccccc23)cc1`, the inhibition was 7% (inactive). For the molecule `COc1ccc(-c2nnc(SCC(=O)NC3CCCCC3)o2)cc1OC`, the inhibition was 87.2% (active). On to `Cc1cc(=O)oc2cc(OCC3CC(c4ccccc4Cl)=NO3)ccc12` (stereo not drawn), for which the inhibition is 59.7% (active). For `CC(O)CN(Cc1ccc(Cl)cc1)CC(C)O` (stereo not drawn), the inhibition was -2.6% (inactive).

`NC(=O)COc1ccc(/C=N/NC(=O)C2CCCN2S(=O)(=O)c2ccc(Cl)cc2)cc1` (stereo not drawn): the inhibition is 17.1% (inactive). For the molecule `O=C(Nc1ccn(Cc2ccccc2F)n1)c1ccc(COc2ccc(Cl)cc2Cl)o1`, the inhibition is 4.3% (inactive).

As for `CCCCNC(=O)CSc1nc2n[nH]c(C)c2c(=N)n1-c1cccc(Cl)c1C`, the inhibition is 10.7% (inactive). For `Cc1nnsc1S(=O)(=O)Cc1ccccc1Cl`, the inhibition is 1.2% (inactive). To `O=C(O)c1ccccc1-c1ccccc1C(=O)Nc1cccc2ccccc12` belongs 7.4% (inactive); to `O=C(Nc1ccccc1)c1ccc2c(c1)OCO2`, -10.7% (inactive); to `COC(=O)c1cc2nc(-c3ccccc3)cc(C(F)(F)F)n2n1`, -20.1% (inactive).

As to `COc1ccc(C(=O)Nc2nc(-c3ccc(S(=O)(=O)N4CCOCC4)cc3)cs2)cc1`, the inhibition was -4.5% (inactive). For `O=C(OC1CCCCC1=O)c1cccc(S(=O)(=O)NCc2ccccc2)c1` (stereo not drawn), the inhibition is -3.3% (inactive). On to `Cc1cc(C)c2cc(CN(Cc3nnnn3Cc3ccc(F)cc3)C3CCCC3)c(=O)[nH]c2c1`, for which the inhibition is 1.5% (inactive). To `CCc1ccc(Nc2ncc3c(n2)CC(c2ccco2)CC3=O)cc1` (stereo not drawn) belongs -20.6% (inactive); to `O=C(Nc1ncc2c(n1)-c1ccccc1OC2)c1ccc(Cl)cc1`, 6.1% (inactive).

As for `C=CCn1c(N)c(S(=O)(=O)c2cccs2)c2nc3ccccc3nc21`, the inhibition was -6.6% (inactive). With `CCOc1ccccc1N=C1NC(=O)CS1`, the inhibition is -6.9% (inactive).

Consider `COC(=O)C1C(=O)c2c([nH]c(C(=O)OCCSC)c2C)CC1C` (stereo not drawn), for which the inhibition is 1.9% (inactive). In the case of `Cc1ccc(NC(=S)NC2CCCC2)cc1`, the inhibition is -15% (inactive). As to `CC(C)C(=O)N1CCN(c2nc(-c3ccccc3)c3c(c2C#N)CC(C)(C)OC3)CC1`, the inhibition was 36.7% (active).

Turning to `Cc1ccc2c(c1)-c1c(ssc1=S)C(C)(C)N2C(=O)CN1C(=O)c2ccccc2C1=O`, the inhibition was -19.4% (inactive). Turning to `COc1ccc(CC(=O)Nc2ccc(-c3nnc(-c4ccc(C)cc4)o3)cc2)cc1`, the inhibition was -1.2% (inactive).

For the molecule `CCN(CC)CCn1c(=S)[nH]c2ncccc2c1=O`, the inhibition was 11% (inactive).

With `C/C(=C\C(=O)c1cccnc1)Nc1ccc(C)c(C)c1`, the inhibition is 89.1% (active). With `CSc1nc2nc3c(c(=O)n2[nH]1)CCC3`, the inhibition is 7.1% (inactive).

For `Cc1ccc(C)c(N2C(=O)CS/C2=N\NC(=O)c2ccccc2Cl)c1`, the inhibition is 10.4% (inactive). Regarding `CCOc1ccc(-n2c(N)c(C(=O)NCC3CCCO3)sc2=S)cc1` (stereo not drawn), the inhibition was -3.3% (inactive).

Consider `CC(C)(C)c1cc2cccnc2n1Cc1ccccc1`, for which the inhibition was 9.9% (inactive).

With `CCN(CC)S(=O)(=O)c1ccc2c3c(cccc13)C(=O)S2`, the inhibition was 8.1% (inactive). Regarding `COc1cccc(NC(=O)Cc2ccc(C)cc2)c1`, the inhibition is 3.7% (inactive). As for `COc1cc2cc(CN(CCN3CCCC3)C(=O)Nc3ccccc3Cl)c(=O)[nH]c2cc1OC`, the inhibition was 28.3% (inactive). Consider `Cc1cc(C)c2c(-n3cccc3)c(NC(=O)OCc3ccccc3)sc2n1`, for which the inhibition is 25.4% (inactive).

For orientation: inhibition means the relative decrease from the control value, in per cent.

For the origin of these results see PubChem BioAssay AID802 (Columbia University Molecular Screening Center, 2007).
